“And” between values parts separate entries of the source, which are not always exact repeats. Equal entries are not always repeated. About 11,000 (3.1%) of roughly 360,000 compounds were called active. Cut-off read from the data, not from the text of the source: active = activity change below about -30%; inactive = the rest. The full list was thinned out, with actives kept by preference.
biological target: D(1A) dopamine receptor (Homo sapiens) (UniProt P21728); test: Antagonist of Human D 1 Dopamine Receptor: qHTS; details: HEK293 TREx D1 cells, calcium flux, dopamine EC80; at 10 µM; active compounds read low
How it was run: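 Inducible Hek293 Trex D1 cells (tetracycline, overnight, 30 C). Calcium dye 30–90 min RT. Antagonist mode: EC80 dopamine added after 180 s compound read.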
% is set by controls: 0 for no effect and ±100 for the full control effect.

Chain of D(1A) dopamine receptor (Homo sapiens) (P21728 whole entry, looked up): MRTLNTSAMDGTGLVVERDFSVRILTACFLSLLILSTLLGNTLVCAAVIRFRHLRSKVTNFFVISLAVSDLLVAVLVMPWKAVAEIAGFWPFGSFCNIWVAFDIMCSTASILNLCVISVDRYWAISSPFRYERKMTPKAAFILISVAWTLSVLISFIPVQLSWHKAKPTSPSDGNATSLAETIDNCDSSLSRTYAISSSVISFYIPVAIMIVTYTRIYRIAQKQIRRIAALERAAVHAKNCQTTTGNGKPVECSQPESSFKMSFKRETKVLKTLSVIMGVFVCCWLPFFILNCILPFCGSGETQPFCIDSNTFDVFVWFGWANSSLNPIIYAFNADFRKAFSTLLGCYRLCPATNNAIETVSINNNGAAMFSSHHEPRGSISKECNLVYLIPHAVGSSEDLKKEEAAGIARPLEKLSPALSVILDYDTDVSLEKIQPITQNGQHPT

Row | Compound | activity change, negative = inhibition
1 | CCOC(=O)c1ccc(N2C(=O)c3n[nH]c(C)c3C2c2ccc(O)c(OC)c2)cc1 (centres undefined) | -4.29% (inactive)
2 | CC(=O)N1CCCc2cc(S(=O)(=O)CCC(=O)N3CCN(c4ccccc4)CC3)ccc21 | -0.97% (inactive)
3 | Cc1cc(C(=O)Nc2cccc(C(F)(F)F)c2)c2c(C)nn(-c3cccc(F)c3)c2n1 | -34.4% (active)
4 | O=[N+]([O-])/C=C/c1ccc2c(ccn2Cc2ccccc2)c1 | -37.9% (active)
5 | Cc1noc(C)c1-c1ccc2ncnc(NCc3ccc(F)c(F)c3)c2c1 | -25.4% (inactive)
6 | CC1CCC(N2CC(=O)N(CCC3=CCCCC3)C(c3ccc(F)cc3)C2=O)CC1 (centres undefined) | -13.9% (inactive)
7 | N#Cc1nc(Nc2cccc(Cl)c2)nc(NC2CCCC2)n1 | -6.69% (inactive)
8 | Cc1oc2cc([N+](=O)[O-])c(O)c([N+](=O)[O-])c2c1C(=O)c1ccc(Br)cc1 | -36.4% (active)
9 | O=C(c1ccc(Cl)cc1)c1ccc(OCC(O)CN2CCCCC2)cc1 (centres undefined) | -13.7% (inactive)
10 | CCC(=O)N1CCc2cc(CNS(=O)(=O)c3ccc(Br)s3)ccc21 | -7.89% (inactive)
11 | Cc1cc2c(cc3c(SCc4nc(-c5ccccc5)oc4C)nnc(C)n32)o1 | -21.6% (inactive)
12 | COC(=O)c1sccc1S(=O)(=O)N(CC(=O)Nc1ccc(C)c(F)c1)c1ccc(C)c(C)c1 | -13.6% (inactive)
13 | COc1cc(NC(=S)NCc2ccco2)c(OC)cc1Cl | -9.33% (inactive)
14 | O=C(CNC(=O)c1ccc(Cl)c(C(F)(F)F)c1)OC(C(=O)Nc1cc(C(F)(F)F)ccc1Cl)c1ccccc1 (centres undefined) | 7.72% (inactive)
15 | O=C(NCCc1ccc(Cl)cc1)c1ccc2nc(CCc3ccccc3)oc2c1 | -1.03% (inactive)
16 | COc1cc(NC(=O)CCS(=O)(=O)c2ccc3c(c2)oc(=O)n3C)cc(OC)c1 | -5.28% (inactive)
17 | NC(=O)c1ccc(NC(=O)COC(=O)c2ccc([N+](=O)[O-])cc2)cc1 | 1.67% (inactive)
18 | COc1ccc(NC(=O)CC(NC(C)c2ccccc2)C(=O)O)cc1 (centres undefined) | -21.7% (inactive)
19 | Cc1ccc2oc3c(c(=O)c2c1)C(c1ccc([N+](=O)[O-])cc1)N(CCCN1CCOCC1)C3=O (centres undefined) | -8.02% (inactive)
20 | COc1cccc(-n2cc(C(=O)NCc3cccc(Cl)c3)c3ccccc3c2=O)c1 | -9.19% (inactive)
21 | COc1ccc(CNC(=O)c2cc3c(=O)[nH]c4ccccc4c3s2)cc1 | -33.6% (active)

Row | Compound | activity change, negative = inhibition
22 | Cc1cccc(CNC(=O)c2cnc3sc(N4CCCCC4)nn3c2=O)c1 | 1.97% (inactive)
23 | Cc1ccccc1NC(=O)Cc1nc(COC(=O)c2ccc(C(F)(F)F)cc2)cs1 | -34.6% (active)
24 | CCOCC(=O)NCc1ccc2c(c1)cc(C)n2C | -38.5% (active)
25 | CCOc1ccc(C(O)Cn2c(=N)n(CCN3CCCCC3)c3ccccc32)cc1 (centres undefined) | 3.59% (inactive)
26 | O=C(CSCc1cnn(-c2ccccc2)c1-n1cccc1)NCc1ccccc1Br | 7.2% (inactive)
27 | CCn1cc(C(=O)N(C)Cc2ccccc2)c(=O)c2cc(S(=O)(=O)N3CCCCCC3)ccc21 | -14.7% (inactive)
28 | O=C(Nc1ccc2c(c1)OCO2)C1CC1(Cl)Cl (centres undefined) | -9.18% (inactive)
29 | O=C(NCc1ccco1)c1cc2sccc2n1Cc1ccc(F)cc1 | -8.06% (inactive)
30 | CCOc1ccc(CNC(=O)c2cc(-c3ccc(Cl)s3)nc3ccccc23)cc1 | 13.1% (inactive)
31 | O=C(Nc1ccc2ccccc2c1)Nc1ccc2snnc2c1 | -44.8% (active)
32 | CCCn1c2ccccc2c2cnn(CC(=O)NCC3CCN(Cc4ccc(C)cc4)CC3)c(=O)c21 | -18.2% (inactive)
33 | COc1cccc(NC(=S)N(CCc2c(C)[nH]c3ccccc23)Cc2ccco2)c1 | -45.7% (active)
34 | Cc1[nH]n(C)c(=O)c1C(=O)c1c(-c2c(Cl)cccc2Cl)noc1C | -9.05% (inactive)
35 | CC(C)c1ccc(NC(=O)Cn2ncc3ccccc32)cc1 | -8.47% (inactive)
36 | COc1ccccc1CN(C)C(=O)c1cc2ccccc2o1 | -35.2% (active)
37 | O=C(CCC1N=C2c3ccccc3N=C(SCc3ccccc3F)N2C1=O)NCCc1ccccc1 (centres undefined) | 14.5% (inactive)
38 | Cc1c(CN2CC[C@@H](N3CCN(c4ccccn4)CC3)[C@H](O)C2)[nH]c2ccc(F)cc12 | -30.2% (active)
39 | Cn1c(SCC(=O)N2CCCCC2)nc2c(c1=O)SCC2 | -2.45% (inactive)
40 | C#CCOCCOCCOCCNc1nc(N2CCN(C(=O)[C@H](C(C)C)n3cc(CCO)nn3)CC2)nc(N2CCN(C(=O)[C@H](C(C)C)n3cc(CCO)nn3)CC2)n1 | 7.62% (inactive)
41 | N#Cc1c(C(F)(F)F)cc(-c2ccccc2)nc1SCC(=O)N1CCOCC1 | 7.61% (inactive)
42 | Cc1c(N=Nc2ccc(N(C)C)cc2)c(=O)n(-c2ccccc2)n1C | -0.41% (inactive)

Row | Compound | activity change, negative = inhibition
43 | COc1ccccc1CNc1nc2ccc(Cl)cc2n2cnnc12 | 31.1% (inactive)
44 | COc1ccc(-c2ccc(CNCCCN3CCOCC3)o2)cc1Cl | -8.26% (inactive)
45 | COc1ccccc1N1CCN(C(=O)C2CCN(S(=O)(=O)c3c(C)noc3/C=C/c3ccc(C)cc3)CC2)CC1 | 1.37% (inactive)
46 | COc1ccc(N2CCN(C(=O)c3ccc(N4CCCCS4(=O)=O)cc3)CC2)cc1 | -28.7% (inactive)
47 | O=c1c(=O)n(Cc2c(F)cccc2Cl)ccn1Cc1ccccc1 | -3.28% (inactive)
48 | COc1cc(CN(C(=O)c2ccccc2Br)c2ccccn2)cc(OC)c1OC | -66.6% (active)
49 | Cc1cc(C)cc(NS(=O)(=O)c2ccc3[nH]cc(C(=O)N4CCCCC4)c(=O)c3c2)c1 | -3.92% (inactive)
50 | COc1ccc(C(=O)C2CCCN(S(=O)(=O)c3cccc(C)c3)C2)c(C)c1 (centres undefined) | 2.24% (inactive)
51 | CC1CCN(C(=O)c2cccc(S(=O)(=O)N3CCCc4ccccc43)c2)CC1 | -43.6% (active)
52 | CCCC12CN3CC(C)(CN(C1)C3c1ccccc1Cl)C2=O (centres undefined) | -3.8% (inactive)
53 | O=C(NC1CCCCC1)c1ccc(CNc2c(N3CCOCC3)c(=O)c2=O)cc1 | 11.4% (inactive)
54 | CCc1nn(CC(=O)NCC(C)c2ccccc2)c(=O)c2cc3occc3n12 (centres undefined) | -32.7% (active)
55 | COc1cccc(C(=O)Nc2ccc(-c3cc(C(F)(F)F)nn3-c3ccccc3)cc2)c1 | -9.33% (inactive)
56 | COc1cc(Cl)ccc1OCc1cc(C(=O)N(C)CCc2c(C)n[nH]c2C)no1 | -50% (active)
57 | CC(C)(C)c1ccc(C(=O)NCC(c2ccc(Cl)cc2)N2CCOCC2)cc1 (centres undefined) | -13.3% (inactive)
58 | O=C(O)C(c1ccccc1)C1(O)CCCCC1 (centres undefined) | -1.48% (inactive)
59 | CCOC(=O)C1CCN(C(=O)c2cccc(S(=O)(=O)N(CC)c3ccccc3)c2)CC1 | -4.11% (inactive)
60 | CCN(CC)S(=O)(=O)c1cc(C(=O)Nc2ccccn2)ccc1C | 5.43% (inactive)
61 | Cc1cccc(CNS(=O)(=O)c2ccc(-c3cnc(C4CC4)o3)cc2)c1 | -9.2% (inactive) and -2.23% (inactive)
62 | O=C(CCN1C(=O)[C@H]2CC=CC[C@H]2C1=O)NCc1nc(-c2ccccc2)no1 | -34.2% (active)
63 | Cn1c(=O)c2c(nc(SCC(=O)Nc3ccc(F)cc3)n2Cc2ccccc2)n(C)c1=O | 6.42% (inactive)

Row | Compound | activity change, negative = inhibition
64 | CC(C)OCCCNc1ncnc2c1[nH]c1ccc(F)cc12 | -48.9% (active)
65 | CSc1ncccc1C(=O)Nc1ccc(C)cn1 | 25.9% (inactive)
66 | CCn1c(=O)c2cc(C(=O)NCCc3ccc(Cl)cc3)sc2c2ccccc21 | 3.78% (inactive)
67 | COC(=O)c1ccc(NC(=O)c2cc(S(=O)(=O)N3CCC(C)CC3)cn2C)cc1 | -19.2% (inactive)
68 | CCN(CC)C(=O)CCC(=O)Nc1ccc(C(=O)OC)cc1 | -2.84% (inactive)
69 | COc1ccc2c(c1)c(N1CCCC1=O)c(C(=O)Nc1ccc(OC)c(Cl)c1)n2C | 11.9% (inactive)
70 | CCn1cc(C(=O)N/N=C(/C)c2ccc(F)cc2)c(=O)c2cc(F)c(N3CCCC3)cc21 | 1.71% (inactive)
71 | COc1ccc(OC)c(-c2nc(C(N)=O)c3c(n2)n(-c2ccc4c(c2)OCO4)c(=O)n3C)c1 | -6.79% (inactive)
72 | O=C(NCCc1ccccc1)c1ccc2c(c1)N(Cc1ccccc1)C(=O)c1ccccc1S2(=O)=O | -40.3% (active)
73 | Cc1ccc(CC2C(=O)N(c3ccc(F)cc3)C(=O)C2C)cc1 (centres undefined) | -14.1% (inactive)
74 | CCCCN1CC(c2nc3ccccc3n2CCCCOc2ccc(C)cc2C)CC1=O (centres undefined) | -5.31% (inactive)
75 | CCOc1ccc(NC(=O)C(C)N2C(=O)c3ccccc3C2=O)cc1 (centres undefined) | -42.7% (active)
76 | CCN(CCCNC(=O)c1cc2c(=O)n(CC)c3ccccc3c2s1)Cc1ccccc1 | 11.6% (inactive)
77 | Brc1ccc(-c2csc(N/N=C/c3cccnc3)n2)cc1 | -16.3% (inactive)
78 | COc1ccccc1NC(=O)c1cc(C2CC2)nc2c1c(C)nn2-c1ccc(C)cc1 | 3.81% (inactive)
79 | CCc1ccc(S(=O)(=O)Nc2cc3c(C(=O)OCc4ccccc4)c(C)oc3c3ccccc23)cc1 | 7.58% (inactive)
80 | COc1ccc2c(Sc3ccc(C)cc3)c(C(=O)NC(C)c3ccccc3)[nH]c2c1 (centres undefined) | -2.66% (inactive)
81 | O=C(NCc1ccc(Cl)cc1)c1cc(=O)nc2sc(-c3ccccc3)nn12 | 0.956% (inactive)
82 | COc1ccc(CNC(=O)c2cc3c(=O)[nH]c4ccc(C)cc4c3s2)c(OC)c1 | 1.68% (inactive)
83 | CC(C)c1ccc(NC(=O)c2cc(S(=O)(=O)N3CCc4ccccc4C3)ccc2F)cc1 | 3.76% (inactive)
84 | COc1cc(OC)cc(C(=O)Nc2ccc3nc(Nc4cccc(C(F)(F)F)c4)cc(C)c3c2)c1 | -9.91% (inactive)
